# Compound activity as filed in PubChem BioAssay.
# Compounds with a hit are over-represented: about 3.1% of the library has one in this group of screens.
# FAS-TE inh – FAS thioesterase (human) inhibition | P49327 | recombinant FAS-TE, OMFH fluorogenic substrate, fluorescence endpoint | inhibition, % at 15 µM | actives 0.67% (n = 360,000) | AID 602261;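 active = compounds whose normalised, plate-corrected inhibition of enzyme fluorescence in the single-dose primary screen is 50% or more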;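 also: 0% = DMSO with enzyme and 100% = substrate without enzyme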
# ATG4B inh – blocks human ATG4B protease cleavage of LC3 substrate | actives 0.51% (n = 340,000) | inhibition, % at 8.33 µM | ATG4B cleavage of LC3-PLA2, NBD-HPC fluorescence, 1 h | AID 504462 | Q9Y4P1; in the data active = inhibition above about 40%
# Target sequence (Q9Y4P1 whole entry, looked up): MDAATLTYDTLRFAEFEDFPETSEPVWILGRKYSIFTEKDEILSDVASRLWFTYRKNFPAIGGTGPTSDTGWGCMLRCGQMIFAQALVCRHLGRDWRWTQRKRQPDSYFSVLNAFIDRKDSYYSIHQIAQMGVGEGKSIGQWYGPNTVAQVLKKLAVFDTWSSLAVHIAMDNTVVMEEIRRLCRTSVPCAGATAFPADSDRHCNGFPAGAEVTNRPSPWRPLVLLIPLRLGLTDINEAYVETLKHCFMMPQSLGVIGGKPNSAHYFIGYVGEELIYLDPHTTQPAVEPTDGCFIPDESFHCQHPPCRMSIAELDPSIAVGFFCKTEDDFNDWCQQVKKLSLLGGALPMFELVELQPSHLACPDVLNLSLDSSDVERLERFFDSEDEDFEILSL
# Calb FLC – C. albicans growth modulation with fluconazole. C. albicans CaCi-2 (fluconazole-resistant clinical isolate) + fluconazole, Alamar Blue growth, 48 h. growth inhibition, % (test concentration not listed). actives 0.57% (n = 300,000). AID 1979;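 active = growth inhibition above about 58% in most replicates, limit read from the data, passing the limit was not always enough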;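 also: all wells also contain fluconazole at 8 µg/ml as a sub-toxic cotreatment; 0% = median of DMSO wells and 100% = median of geldanamycin control wells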
# SUMO Mot1 rescue – SUMOylation pathway inhibition by Mot1-301 growth rescue | S. cerevisiae Mot1-301 growth rescue, ATP luminescence, 38.5C; percent above DMSO median, 100 means doubled | growth rescue, % at 18.8 µM | actives 1% (n = 320,000) | AID 2716;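 active = every valid replicate shows activation above 250% relative to neutral control wells; inactive = the rest, any valid replicate at or below 250%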;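 also: OY570 slx delta 5 strain wells were the positive control but not used for scaling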
# NadD block – inhibitors of Staphylococcus aureus NadD; purified NadD enzyme, colorimetric absorbance read-out; inhibition, % at 20 µM; actives 0.78% (n = 360,000); AID 602399; in the data active = inhibition above about 26%
# NadD conf – confirmation of Staphylococcus aureus NadD inhibitors | shares compounds with NadD block | inhibition, % at 20 µM | purified S. aureus NadD, colorimetric enzyme assay | actives 13% (n = 2,000); in the data active = inhibition mostly above about 42%, no sharp cut-off; inactive = mostly below about 42%
# * marks the source's active call; other numbers are inactive results; · = no result shown.
SMILES,FAS-TE inh,ATG4B inh,Calb FLC,SUMO Mot1 rescue,NadD block,NadD conf
COc1cccc(-c2nnc(NC(=O)c3ccc4ncsc4c3)o2)c1,0,-2,107*,-4,31*,8
COc1ccccc1/C=C/C=c1\sc2nc(=O)c(Cc3ccccc3)nn2c1=O,4,5,10,7,37*,19
S=C1Cc2ccccc2N1,49,-4,63,·,31*,39
CCC(=NCc1ccco1)c1c(C(F)(F)F)[nH]n(-c2nc3ccccc3s2)c1=O,26,3,12,-20,4,·
COc1ccc(-n2c(SCC(=O)Nc3sc4c(c3C#N)CCCC4)nnc2-c2ccccc2OC)cc1,24,-16,24,142,41*,45
CN(CC(=O)NC(=O)NC1CCCCC1)CC(=O)Nc1ccc(OC(F)(F)F)cc1,41,-16,·,10,-6,·
Cc1ccc(S(=O)(=O)N(C)c2ccc(OCC(=O)Nc3ccc(C(=O)N(C)C)cc3)cc2)cc1C,0,-3,·,-4,-3,·
COc1cc(/C=C(\C#N)c2nc3ccccc3[nH]2)c([N+](=O)[O-])cc1OCc1ccccc1,14,-4,8,7,40*,17
COc1cc2c(cc1OC(C)=O)CCCCC2=O,-5,5,·,·,-6,·
c1ccc(OCCNc2nc(NCC3CC3)nc3cc(-c4ccccc4)sc23)cc1,-7,·,·,·,33*,19
CN1CCN(C(=S)NC(=O)c2ccc(S(=O)(=O)N3CCOCC3)cc2)CC1,-4,-7,-3,4,1,·
Cc1ccc(N/N=C/c2c(O)cc(C)oc2=O)cc1,-9,6,-14,169,-1,·
CCOC(=O)C1=C(C)N=c2s/c(=C/c3cccc([N+](=O)[O-])c3O)c(=O)n2C1c1ccc(OC)cc1OC (stereo not given),25,12,-8,-23,36*,9
Cn1c(SCC(=O)c2ccc(-c3ccccc3)cc2)nnc1-c1ccco1,9,3,23,-15,32*,29
O=C1OCC(O)=C1Cc1ccccc1,-3,-7,·,·,3,·
Cc1ccc(S(=O)(=O)N2CCCC(c3nc4c(nnn4Cc4ccc5c(c4)OCCO5)c(=O)[nH]3)C2)cc1 (stereo not given),36,8,3,-7,37*,30
CCc1nccn1CCC(=O)NC1CCCc2c1cnn2-c1ccc(F)cc1F (stereo not given),-7,-1,24,7,-4,·
C[C@@H](NC(=O)OC(C)(C)C)C(=O)NCC1CCC(C(=O)N[C@@H](Cc2ccccc2)C(=O)O)CC1 (stereo not given in full),-1,-7,·,0,2,·
O=C(CSc1nc2ccccc2c(=O)n1CC1CCCO1)NCCc1ccccc1 (stereo not given),1,4,6,-10,-4,·
Cc1cccc(N2CC(C(=O)Nc3nnc(SCC(=O)Nc4nccs4)s3)CC2=O)c1 (stereo not given),-1,-4,-8,-15,62*,7
COc1ccc2c(Cl)c(C(=O)NCCCn3ccnc3)sc2c1Cl,-17,1,8,1,36*,7
FC(F)(F)c1ccccc1Cc1c(-c2ccco2)nc2ccc(Br)cn12,12,·,·,·,37*,11
O=C(CSc1n[nH]c(-c2ccc(Br)cc2)n1)N1CCOCC1,-11,0,·,-32,3,·
Cc1cc(O)c(-c2cc(C(=O)Nc3sc4c(c3C(=O)NCc3ccco3)CCC4)[nH]n2)cc1C,7,5,-1,191,36*,-1
Oc1c(I)cc(I)c2cccnc12,8,0,·,·,46*,6
CCCc1cc(=O)[nH]c(SCC(=O)N(C)C2CCCCC2)n1,-5,4,·,-11,-4,·
Nc1c(C(=O)N/N=C/c2ccccc2Cl)oc2nc(-c3ccccc3)cc(-c3ccco3)c12,1,5,0,8,31*,-4
CN1CCN(C(=O)c2c(O)c3cccc4c3n(c2=O)CC4)CC1,-2,2,5,6,2,·
Cc1cc(NC(=O)CSc2nc3c([nH]c4ccccc43)c(=O)n2-c2cccc(C(F)(F)F)c2)no1,-11,23,48,·,44*,5
Cc1cc2nc(-c3cccc(Br)c3)c(Cc3ccsc3)n2c(C)c1Br,4,·,·,·,41*,19
